Screening data from PubChem BioAssay.
VCAM1 TNFa inh: reduces TNF alpha induced VCAM1 expression in HUVEC. 95,000 compounds, 0.48% hits. HUVEC TNFa-induced VCAM-1 immunofluorescence, high-content imaging. inhibition, % at 2 µM;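 active = inhibition above the batch mean plus 3 SD, with images confirmed as a hit by eye, cut at about 37% in these data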
cytoskel mod: alters cytoskeleton assembly in HUVEC cells; AID 836; 91,000 compounds, 0.18% hits; HUVEC TNFa F-actin phalloidin imaging, high content; inhibition, % at 2 µM;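 active = inhibition above the batch mean plus 3 SD and confirmed as a hit by visual image inspection, cut at about 30% in these data, passing the limit was not always enough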
E-sel TNF inh: TNF alpha driven E-selectin expression inhibition | AID 1246 | 120,000 compounds, 0.71% hits | inhibition, % at 2 µM | HUVEC TNFa-induced E-selectin immunofluorescence, high content;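 active = inhibition above the batch mean plus 3 SD, and confirmed as a hit on visual image review, cut at about 43% in these data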
TNFa cytotox: toxic to HUVEC cells under TNF alpha stimulation; HUVEC TNFalpha-stimulated, Hoechst cell count, imaging; cell count reduction, % at 2 µM; 93,000 compounds, 0.17% hits;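 active = cell count reduction exceeding the screen mean by over 5 SD, scaled to untreated wells per plate, cut at about 78% in these data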;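 note: cells counted after 24 h of TNF alpha exposure following the 1 h pretreatment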
A number is an active result; i = inactive; nt = not tested or not shown. Most compounds without a hit are left out; they make up all but 1.1% or so of the library.

SMILES	VCAM1 TNFa inh	cytoskel mod	E-sel TNF inh	TNFa cytotox
COc1cc2c3c(c1OC)-c1cc(O)ccc1CC3NCC2 (centres undefined)	43.9	i	i	i
O=C(C1CCCN(c2nnc(-n3cccc3)s2)C1)N1CCC2(CC1)OCCO2 (centres undefined)	i	i	i	i
CN(C)CC1CSCCC1(O)c1ccccc1Cl (centres undefined)	i	i	i	i
COc1ccc(-c2nc(CSCC(=O)N3CCC4(CC3)OCCO4)c(C)o2)cc1OC	i	nt	nt	i
CCOC(=O)N(c1ccccc1)P1(=S)OCCO1	i	i	79.4	i
CC(c1ccccc1F)n1cc(C(=O)Nc2ccc3nc[nH]c3c2)nn1 (centres undefined)	i	i	nt	80.3
CC1CCCC(C2(O)C(=O)Nc3ccccc32)C1=O (centres undefined)	i	i	i	i
CN1C(=O)N(C)C(=O)C2(Cc3ccccc3N3CCOCC32)C1=O (centres undefined)	66.2	i	i	i
Cn1cccc1/C=C1\C(=O)NC(=O)N(CCC2=CCCCC2)C1=O	nt	nt	76.7	nt
CC(=O)OC(C)(C)/C=C/C(=O)[C@](C)(O)[C@H]1[C@H](O)C[C@@]2(C)[C@@H]3CC=C4[C@H](C[C@H](O)C(=O)C4(C)C)[C@]3(C)C(=O)C[C@]12C	nt	nt	60.3	nt
CCN1CCN(Cc2cc(OC)c(OC)cc2[N+](=O)[O-])CC1	i	i	100.0	i
CC12CN3CC(C)(CN(C1)C3c1cccs1)C2O (centres undefined)	i	i	i	i
CN1CCc2nc3sc(C#N)c(N)c3c(-c3cccs3)c2C1	89.8	i	nt	i
CC1CN(c2cc([N+](=O)[O-])ccc2Cl)CC(C)N1 (centres undefined)	nt	nt	99.6	nt
O=c1[nH]c(=S)n(C2CC2)c(O)c1C=Nc1cccc(C(F)(F)F)c1	nt	nt	i	nt
COC(=O)C1=C(N)Oc2c(c(=O)oc3ccccc23)C1c1cccnc1 (centres undefined)	i	i	i	i
Cc1cc(N2C(=O)C3CCCN3C2c2sccc2C)no1 (centres undefined)	i	i	nt	i
CC(c1ccccc1)n1cncc1C(=O)N1CCCC1=O (centres undefined)	i	i	i	i
CN1CCc2nc(N)c(C#N)c(-c3ccccc3)c2C1	i	i	i	i
CN(C)CC1CSCCC1(O)c1ccc(Cl)cc1 (centres undefined)	i	i	41.8	i
COc1ccccc1N(CC(=O)NC1CCCCC1)C(=O)c1cnn(C(C)C)c1	i	i	i	i
O=C1C2CCCN2C(c2cccnc2)N1c1ccc(Cl)c(Cl)c1 (centres undefined)	74.8	i	i	i
O=S1(=O)CCN(CCc2c[nH]c3ccccc23)CC1	nt	nt	99.8	nt
CN(C)C(=S)SSC(=S)N(C)C	nt	nt	85.6	nt
N/C(=N/[N+](=O)[O-])N1CCN(C(=O)c2ccc(Cl)cc2)CC1	nt	nt	i	nt
CSc1ccc(C(=O)C(C)(C)N2CCOCC2)cc1	i	i	i	i
O=C1N(CN2CCOCC2)c2ccccc2C1(O)c1c[nH]c2ccccc12 (centres undefined)	i	i	i	i
CCCCC12CNCC(C)(CNC1)C2=O	i	i	100.0	i
COc1ccc(-n2c(O)c(C(C)=NCc3ccco3)c(=O)[nH]c2=O)cc1	i	i	nt	i
CCc1ccc(N2C(=O)NC(=O)/C(=C/c3cccn3CCOc3ccc(C(C)CC)cc3)C2=O)cc1 (centres undefined)	nt	nt	79.9	nt
